The supplement of paper PMC6522484
± gives the standard deviation of the averaged measurements.

Columns and labels:
DLD1 [1] = assay: cell viability (CellTiter-Glo) relative to plate median (fraction of plate median); higher = more viable cells; conditions: 5 µM; treatment time 24 h; reporter: 7TFP
In short: (§1)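 After seeding in 384-well plates, colorectal cancer cell lines carrying stable lentiviral TCF/Wnt firefly luciferase reporters (7TFP or TCF4/Wnt) were left 24 h. Library compounds were then added at a final 5 µM for 24 h. A Tecan F500 reader measured firefly luciferase or CellTiterGlo luminescence on parallel plates, with each well normalised to the plate median by webcellHTS2 (additive, no log transformation), and two independent replicates averaged.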

HCT116 = assay: as above; conditions: 5 µM; treatment time 24 h; reporter: TCF4/Wnt
In short: as §1

SW480 [2] = assay: as above; conditions: 5 µM; treatment time 24 h; reporter: 7TFP
In short: as §1

DLD1 [3] = assay: TCF/Wnt firefly luciferase reporter signal relative to plate median (fraction of plate median); higher = higher Wnt reporter signal; conditions: 5 µM; treatment time 24 h; reporter: 7TFP
In short: as §1

SW480 [4] = assay: as above; conditions: 5 µM; treatment time 24 h; reporter: 7TFP
In short: as §1

Compound	cell viability (DLD1 [1])	cell viability (HCT116)	cell viability (SW480 [2])	TCF/Wnt firefly luciferase reporter signal (DLD1 [3])	TCF/Wnt firefly luciferase reporter signal (SW480 [4])
CC1=C(CCC(=O)O)c2cc3nc(cc4[nH]c(cc5[nH]c(cc1n2)c(C)c5C(C)O)c(C)c4C(C)O)C(C)=C3CCC(=O)O (stereo not given)	1.01 ± 0.015	0.909 ± 0.11	0.964 ± 0.0099	1.01 ± 0.13	1.02 ± 0.16
CC(=O)NCCc1ccc(O)cc1 [N-Acetyl-tyramine]	0.951 ± 0.017	0.985 ± 0.092	0.991 ± 0.0071	1.13 ± 0.042	1.05 ± 0.035
Oc1ccc(O)cc1	0.839 ± 0.11	0.856 ± 0.022	0.959 ± 0.1	1.14 ± 0.14	1.04 ± 0.2
CCCCC/C=C/CCC(=O)N[C@H]1[C@H](Oc2c3cc4cc2Oc2ccc(cc2Cl)[C@@H](O[C@@H]2O[C@H](CO)[C@@H](O)[C@H](O)[C@H]2NC(C)=O)[C@@H]2NC(=O)[C@H](NC(=O)[C@@H]4NC(=O)[C@H]4NC(=O)C(Cc5ccc(c(Cl)c5)O3)NC(=O)[C@H](N)c3ccc(O)c(c3)Oc3cc(O)cc4c3)c3ccc(O)c(c3)-c3c(OC4O[C@H](CO)[C@@H](O)[C@H](O)[C@@H]4O)cc(O)cc3[C@@H](C(=O)O)NC2=O)O[C@H](CO)[C@@H](O)[C@@H]1O (stereo not given in full) [TEICOPLANIN [A(2-1) shown]]	1.04 ± 0.035	1.01 ± 0.07	1.02 ± 0.083	0.971 ± 0.0071	1 ± 0.04
Cc1c2oc3c(C)ccc(C(=O)N[C@@H]4C(=O)N[C@H](C(C)C)C(=O)N5CCC[C@H]5C(=O)N(C)CC(=O)N(C)[C@@H](C(C)C)C(=O)O[C@@H]4C)c3nc-2c(C(=O)N[C@@H]2C(=O)N[C@H](C(C)C)C(=O)N3CCC[C@H]3C(=O)N(C)CC(=O)N(C)[C@@H](C(C)C)C(=O)O[C@@H]2C)c(N)c1=O	1.06 ± 0.071	0.601 ± 0.18	1.31 ± 0.035	0.612 ± 0.11	0.802 ± 0.039
COc1cc2c(cc1OC)-c1cc3ccc(OC)c(OC)c3c[n+]1CC2	0.983 ± 0.067	0.896 ± 0.16	0.949 ± 0.054	1.105 ± 0.0071	1.01 ± 0.073
Cn1c(=O)[nH]c(=O)c2[nH]cnc21	0.955 ± 0.026	0.8635 ± 0.0064	0.967 ± 0.032	1.09 ± 0.17	1.16 ± 0.042
CC(C)C1=CC2=CC[C@@H]3[C@](C)(CCC[C@@]3(C)C(=O)O)[C@H]2CC1	0.967 ± 0.09	0.97 ± 0.013	0.897 ± 0.012	1.1 ± 0.11	0.912 ± 0.09
O=C1N=C(O)NC1(c1ccccc1)c1ccccc1	1.06 ± 0.05	0.957 ± 0.015	1.005 ± 0.0071	1.08 ± 0.021	1.08 ± 0.021
CC1(C)C(=O)C=C[C@@]2(C)C1CC(=O)[C@@]1(C)C3=CC(=O)O[C@@H](c4ccoc4)[C@]3(C)CCC12 (stereo not given in full)	0.921 ± 0.04	0.988 ± 0.045	0.977 ± 0.027	0.913 ± 0.03	0.956 ± 0.076
C=CC(C1=CC(=O)C(OC)=CC1=O)c1ccccc1 (stereo not given)	0.983 ± 0.0014	1.05 ± 0.042	1.03 ± 0.021	0.985 ± 0.079	1.01 ± 0.054
Cc1c(N(C)CS(=O)(=O)O)c(=O)n(-c2ccccc2)n1C	1.04 ± 0.014	0.968 ± 0.035	1.06 ± 0.085	0.969 ± 0.059	1.04 ± 0.059
COc1ccc(C(Cl)=C(c2ccc(OC)cc2)c2ccc(OC)cc2)cc1	1.01 ± 0.044	1.12 ± 0.05	0.978 ± 0.032	0.915 ± 0.19	0.877 ± 0.17
O=C(O)c1cc(-c2ccc(F)cc2F)ccc1O	0.973 ± 0.0042	1.07 ± 0.057	1.01 ± 0.021	1.32 ± 0.13	1.16 ± 0.021
OCCN(CCO)c1nc(N2CCCCC2)c2nc(N(CCO)CCO)nc(N3CCCCC3)c2n1	0.905 ± 0.0042	0.991 ± 0.013	0.973 ± 0.016	1.13 ± 0.042	1.03 ± 0.028
C[C@@H]1Cc2cc(O)cc(O)c2C(=O)O1 [6-Hydroxymellein]	0.98 ± 0.0071	0.987 ± 0.018	1.015 ± 0.0071	0.927 ± 0.1	0.974 ± 0.037
CC1(C)S[C@@H]2[C@H](N3C(=O)[C@@H](c4ccccc4)NC3(C)C)C(=O)N2[C@H]1C(=O)O	1.05 ± 0.079	1.055 ± 0.0071	1.08 ± 0.071	1.15 ± 0.042	1.09 ± 0.014
COC(=O)CC1C(C)(C)C(OC(C)=O)[C@@H]2[C@@H](OC(C)=O)[C@]34O[C@@]2(O)[C@]1(C)C3CC[C@]1(C)C4=CC(=O)O[C@H]1c1ccoc1 (stereo not given in full)	1.02 ± 0.11	1.02 ± 0.098	1.04	1.01 ± 0.061	0.992 ± 0.026
CCCCC1=NC2(CCCC2)C(=O)N1Cc1ccc(-c2ccccc2-c2nnn[nH]2)cc1	0.897 ± 0.099	0.939 ± 0.016	1 ± 0.083	1.01 ± 0.048	0.811 ± 0.22
O=C(O[C@@H]1Cc2c(O)cc(O)cc2O[C@@H]1c1cc(O)c(O)c(O)c1)c1cc(O)c(O)c(O)c1	1.03 ± 0.035	1.01 ± 0.048	1.08 ± 0.014	0.974 ± 0.037	0.916 ± 0.014
C=CCCCCCCCCC(=O)O	1.03 ± 0.072	1.08 ± 0.13	1 ± 0.022	1.01 ± 0.025	1 ± 0.037
CCNC(=O)CC[C@H](N)C(=O)O	1.01 ± 0.021	1.03 ± 0.06	0.998 ± 0.018	1.13 ± 0.11	1.05 ± 0.014
CC1=C(C/C=C(\C)CCC[C@H](C)CCC[C@H](C)CCCC(C)C)C(=O)c2ccccc2C1=O	0.9945 ± 0.00071	0.988 ± 0.06	0.998 ± 0.045	0.819 ± 0.03	0.92 ± 0.064
C[C@@H]1C[C@H]2[C@@H]3CCC4=CC(=O)C=C[C@]4(C)[C@@]3(F)[C@@H](O)C[C@]2(C)[C@@]1(O)C(=O)COP(=O)(O)O	1.03 ± 0.052	1.02 ± 0.075	1.01 ± 0.093	0.954 ± 0.065	0.906 ± 0.0014
CO[C@H]1[C@H](O)[C@@H](O)[C@H](O)[C@H](O)[C@H]1O	0.981 ± 0.018	0.953 ± 0.026	1.03 ± 0.014	1.11 ± 0.13	1.1 ± 0.092
C[C@]12CCC[C@H](O1)c1c(cc3c(c1O)C(=O)c1c(O)cc(O)cc1C3=O)O2 [Averufin (Isoform B, Compound ID 7395)]	1.09 ± 0.14	1.01 ± 0.014	1.03 ± 0.054	1.02 ± 0.035	0.942 ± 0.14
C=C1C2CC[C@@]3(C)[C@H](c4ccoc4)OC(=O)C[C@]13O[C@H]1CC(O)C(C)(C)C(CC(=O)OC)[C@@]21C (stereo partly drawn) [3alpha-HYDROXY-3-DEOXYANGOLENSIC ACID METHYL ESTER]	1.01 ± 0.049	0.943 ± 0.081	1.02 ± 0.059	1.05 ± 0.05	0.968 ± 0.06
CC(=O)Oc1cc(C)c2c(c1C=O)Oc1c(c(C)c(OC(C)=O)c3c1C(OC(C)=O)OC3=O)OC2=O (stereo not given)	1.025 ± 0.0071	0.949 ± 0.039	1.04 ± 0.063	0.875 ± 0.084	1.01 ± 0.099
